{"source": "ChEMBL document CHEMBL1157539", "about": "“Thousands of chemical starting points for antimalarial lead identification” (Nature, 2010)"}
{"tested_on": "Plasmodium falciparum", "assay": "GSK_TCMDC: Inhibition of Plasmodium falciparum Dd2 in whole red blood cells, using parasite LDH activity as an index of growth. Test compounds present at 2uM", "format": "functional", "units": {"Inhibition": "%"}}
{"compound": "Nc1nc(-c2ccccn2)nc(-n2nc(-c3cccc(C(F)(F)F)c3)cc2N)n1.O=C(O)C(F)(F)F", "Inhibition": 74}
{"compound": "CCCNC(=O)c1ccnc(-c2ccc(CNC3Cc4ccccc4C3)cc2)c1.O=C(O)C(F)(F)F", "Inhibition": 21}
{"compound": "Cc1cc(=NN=Cc2cccc(F)c2)c2ccc(F)cc2[nH]1", "Inhibition": 99}
{"compound": "CN1CCN(c2ccc(Nc3ccnc4ccc(-c5ccccc5)cc34)cc2)CC1", "Inhibition": 100}
{"compound": "Cc1c(F)cc(C(=O)NC2CC2)cc1-c1ccc2c(c1)c(C)nn2S(=O)(=O)c1cccs1", "Inhibition": 92}
{"compound": "Br.N=C1N=C(N)NC2(CCCCC2)N1OCCOc1ccc(Cc2ccccc2)cc1", "Inhibition": 22}
{"compound": "O=C(/C=C/c1ccc(C(F)(F)F)cc1)NCCCCCN1CCN(C(=O)Nc2ccc(F)c(Cl)c2)CC1", "Inhibition": 0}
{"compound": "Cc1[nH]c2ccccc2c1C1CCN(CCCCNC(=O)c2ccc(-c3ccc(C#N)cc3)cc2)CC1", "Inhibition": 97}
{"compound": "Cc1cccc2nc(-c3ccc(-c4cccc(CNCCCNS(C)(=O)=O)c4)s3)[nH]c12.O=C(O)C(F)(F)F", "Inhibition": 19}
{"compound": "CC(=O)Nc1ncc(C(=O)Nc2cccc(-c3ccc(-c4nc5cc(C(F)(F)F)ccc5[nH]4)cc3)c2)s1", "Inhibition": 94}
{"compound": "Cn1c(NC(=O)c2ccc(CNC(=O)c3ccc(O)c(-c4ccc(Cl)c(Cl)c4)c3)cc2)nc2ccccc21", "Inhibition": 74}
{"compound": "CN(c1ccc(NC(=O)Nc2cccc(Cl)c2)cc1)c1ccnc(N)n1.Cl", "Inhibition": 40}
{"compound": "COc1ccc(CNC2CCN(C)CC2)cc1-c1ccc(S(=O)(=O)NCC2CCCO2)s1.O=C(O)C(F)(F)F", "note": "(centres undefined)", "Inhibition": 18}
{"compound": "COc1ccc2nccc([C@@H](O)CN3CCC(NCc4nc5cc(F)cc(F)c5[nH]4)CC3)c2c1.O=C(O)C(=O)O", "Inhibition": 64}
{"compound": "COc1ccc(C#Cc2ccc(-c3c(C)[nH]c(C)c(Cl)c3=O)cc2)cc1", "Inhibition": 97}
{"compound": "Cc1cc(C)cc(-n2c(C)cc(/C=C3\\SC(=Nc4ccc(Cl)cc4)NC3=O)c2C)c1", "Inhibition": 97}
{"compound": "O=C1C(c2ccccc2)=C(Nc2cccc(OC(F)(F)C(F)F)c2)c2ccccc21", "Inhibition": 96}
{"compound": "CCCC1CCNC(C(O)c2ccnc3ccc(OC)cc23)C1.Cl", "note": "(centres undefined)", "Inhibition": 78}
{"compound": "Cc1nc(-c2cccc(Nc3nccc(NCC(O)c4ccc(C(F)(F)F)cc4)n3)c2)cs1", "note": "(centres undefined)", "Inhibition": 99}
{"compound": "Cc1cccc(CNc2nc(C)cc(N[C@@H](CC(C)C)C(=O)NCCOc3ccccc3)n2)c1.O=C(O)C(F)(F)F", "Inhibition": 35}
{"compound": "Cc1[nH]c(C)c(-c2ccc(-c3ccccc3F)nc2)c(=O)c1Br", "Inhibition": 97}
{"compound": "Cc1noc(C)c1-c1cccc(CNCc2ccc(-c3ccc(-c4nc5ccccc5[nH]4)s3)cc2)c1.O=C(O)C(F)(F)F", "Inhibition": 79}
{"compound": "FC(F)(F)Oc1ccc(Nc2cc(-c3ccncc3)nc(-c3cccnc3)n2)cc1", "Inhibition": 52}
{"compound": "O=C(N[C@H]1CCCC[C@H]1C(=O)O)c1ccccc1", "Inhibition": 3}
{"compound": "COc1ccc(NS(=O)(=O)c2ccccc2Br)cc1N1CCN(C)CC1.Cl", "Inhibition": 3}
{"compound": "CC(=O)Oc1c(C2CCN(CCCCNC(=O)c3ccc(-c4ccc(C#N)cc4)cc3)CC2)ccc2c1CCCC2", "Inhibition": 52}
{"compound": "COc1c(C2CCN(CCCCNC(=O)c3ccc(-c4ccc(Cl)cc4)c(O)c3)CC2)ccc2c1CCCC2", "Inhibition": 99}
{"compound": "COCCNCc1ccc(-c2ccc(CNc3ccc4ncccc4c3)cc2)cc1.O=C(O)C(F)(F)F", "Inhibition": 4}
{"compound": "Br.NC1=NC2(CCCCC2)N(OCCCCCCC2CCCCC2)C(N)=N1", "Inhibition": 49}
{"tested_on": "HepG2", "assay": "GSK_TCMDC: Percent inhibition of human HepG2 cell line. Test compounds present at 10uM.", "format": "functional", "units": {"Inhibition": "%"}}
{"compound": "CN(C)CCCN1CCN(C(=O)c2cc3cc(-c4ccccc4)ccc3n2S(=O)(=O)c2ccccc2)CC1", "Inhibition": 32}
{"compound": "CN1Cc2ccc(NS(=O)(=O)c3ccc(-c4ccoc4)cc3)cc2C1.Cl", "Inhibition": 0}
{"compound": "CCNc1cc(C)nc(Nc2ccc(F)cc2)n1", "Inhibition": 1}
{"compound": "O=C(Nc1ccc(N2CCC(Nc3ccccn3)CC2)cc1)c1cnc(Cl)c(Cl)c1.O=C(O)C(F)(F)F", "Inhibition": 46}
{"compound": "Cc1cc(OCCCN2CCC(NS(=O)(=O)c3ccc(Cl)c(Cl)c3)C2)c2ccccc2n1", "note": "(centres undefined)", "Inhibition": 28}
{"compound": "O=C(Nc1cccc(OC2CCN(Cc3ccccc3)CC2)c1)Nc1cccc([N+](=O)[O-])c1.O=C(O)C(F)(F)F", "Inhibition": 10}
{"compound": "COc1ccc(-c2cnc3[nH]cc(-c4ccc(C(=O)O)cc4)c3c2)cn1.O=C(O)C(F)(F)F", "Inhibition": 35}
{"compound": "CCN(CC)CCN(Cc1ccc(-c2ccc(C(F)(F)F)cc2)cc1)C(=O)CN1C(CCc2cccc(F)c2F)=NS(=O)(=O)c2ccccc21", "Inhibition": 36}
{"compound": "Cc1ccc(C2CCN(CCCCNC(=O)c3ccc(-c4ccc(C#N)cc4)cc3)CC2)c(O)c1", "Inhibition": 45}
{"compound": "Cc1ccc2c(NC(=O)Nc3ccc(N(C)C)cc3)cc(C)nc2c1", "Inhibition": 0}
{"compound": "Cc1ccc(Cn2ncc(N3CCCNCC3)c(Cl)c2=O)cc1NC(=O)Nc1ccc(-c2ccccc2)cc1", "Inhibition": 55}
{"compound": "Nc1nc(-c2ccccn2)nc(-n2nc(-c3cccc(C(F)(F)F)c3)cc2N)n1.O=C(O)C(F)(F)F", "Inhibition": 14}
{"compound": "CCCNC(=O)c1ccnc(-c2ccc(CNC3Cc4ccccc4C3)cc2)c1.O=C(O)C(F)(F)F", "Inhibition": 24}
{"compound": "Cc1cc(=NN=Cc2cccc(F)c2)c2ccc(F)cc2[nH]1", "Inhibition": 2}
{"compound": "CN1CCN(c2ccc(Nc3ccnc4ccc(-c5ccccc5)cc34)cc2)CC1", "Inhibition": 20}
{"compound": "Cc1c(F)cc(C(=O)NC2CC2)cc1-c1ccc2c(c1)c(C)nn2S(=O)(=O)c1cccs1", "Inhibition": 34}
{"compound": "Br.N=C1N=C(N)NC2(CCCCC2)N1OCCOc1ccc(Cc2ccccc2)cc1", "Inhibition": 34}
{"compound": "O=C(/C=C/c1ccc(C(F)(F)F)cc1)NCCCCCN1CCN(C(=O)Nc2ccc(F)c(Cl)c2)CC1", "Inhibition": 35}
{"compound": "Cc1[nH]c2ccccc2c1C1CCN(CCCCNC(=O)c2ccc(-c3ccc(C#N)cc3)cc2)CC1", "Inhibition": 19}
{"compound": "Cc1cccc2nc(-c3ccc(-c4cccc(CNCCCNS(C)(=O)=O)c4)s3)[nH]c12.O=C(O)C(F)(F)F", "Inhibition": 20}
{"compound": "CC(=O)Nc1ncc(C(=O)Nc2cccc(-c3ccc(-c4nc5cc(C(F)(F)F)ccc5[nH]4)cc3)c2)s1", "Inhibition": 83}
{"compound": "Cn1c(NC(=O)c2ccc(CNC(=O)c3ccc(O)c(-c4ccc(Cl)c(Cl)c4)c3)cc2)nc2ccccc21", "Inhibition": 20}
{"compound": "CN(c1ccc(NC(=O)Nc2cccc(Cl)c2)cc1)c1ccnc(N)n1.Cl", "Inhibition": 75}
{"compound": "COc1ccc(CNC2CCN(C)CC2)cc1-c1ccc(S(=O)(=O)NCC2CCCO2)s1.O=C(O)C(F)(F)F", "note": "(centres undefined)", "Inhibition": 18}
{"compound": "COc1ccc2nccc([C@@H](O)CN3CCC(NCc4nc5cc(F)cc(F)c5[nH]4)CC3)c2c1.O=C(O)C(=O)O", "Inhibition": 19}
{"compound": "COc1ccc(C#Cc2ccc(-c3c(C)[nH]c(C)c(Cl)c3=O)cc2)cc1", "Inhibition": 0}
{"compound": "Cc1cc(C)cc(-n2c(C)cc(/C=C3\\SC(=Nc4ccc(Cl)cc4)NC3=O)c2C)c1", "Inhibition": 12}
{"compound": "O=C1C(c2ccccc2)=C(Nc2cccc(OC(F)(F)C(F)F)c2)c2ccccc21", "Inhibition": 0}
{"compound": "CCCC1CCNC(C(O)c2ccnc3ccc(OC)cc23)C1.Cl", "note": "(centres undefined)", "Inhibition": 0}
{"compound": "Cc1nc(-c2cccc(Nc3nccc(NCC(O)c4ccc(C(F)(F)F)cc4)n3)c2)cs1", "note": "(centres undefined)", "Inhibition": 33}
{"compound": "Cc1cccc(CNc2nc(C)cc(N[C@@H](CC(C)C)C(=O)NCCOc3ccccc3)n2)c1.O=C(O)C(F)(F)F", "Inhibition": 15}
{"compound": "Cc1[nH]c(C)c(-c2ccc(-c3ccccc3F)nc2)c(=O)c1Br", "Inhibition": 2}
{"compound": "Cc1noc(C)c1-c1cccc(CNCc2ccc(-c3ccc(-c4nc5ccccc5[nH]4)s3)cc2)c1.O=C(O)C(F)(F)F", "Inhibition": 41}
{"compound": "FC(F)(F)Oc1ccc(Nc2cc(-c3ccncc3)nc(-c3cccnc3)n2)cc1", "Inhibition": 24}
{"compound": "O=C(N[C@H]1CCCC[C@H]1C(=O)O)c1ccccc1", "Inhibition": 7}
{"compound": "COc1ccc(NS(=O)(=O)c2ccccc2Br)cc1N1CCN(C)CC1.Cl", "Inhibition": 2}
{"compound": "CC(=O)Oc1c(C2CCN(CCCCNC(=O)c3ccc(-c4ccc(C#N)cc4)cc3)CC2)ccc2c1CCCC2", "Inhibition": 21}
{"compound": "COc1c(C2CCN(CCCCNC(=O)c3ccc(-c4ccc(Cl)cc4)c(O)c3)CC2)ccc2c1CCCC2", "Inhibition": 91}
{"compound": "COCCNCc1ccc(-c2ccc(CNc3ccc4ncccc4c3)cc2)cc1.O=C(O)C(F)(F)F", "Inhibition": 41}
{"compound": "Br.NC1=NC2(CCCCC2)N(OCCCCCCC2CCCCC2)C(N)=N1", "Inhibition": 77}
